Results filed as inconclusive are left out. Where a call stands in place of a potency, no number is given. Unmarked numbers belong to inactive results. The source made the active and inactive calls. The call rests on the fitted dose curve; in most records, active means well fitted curve in the direction sought with a large enough effect; inconclusive means small, poorly fitted or top-dose-only effect, or another doubt; inactive means no such curve, though single readings can be large; an effect the other way counts as inactive or inconclusive.

One assay addresses Aldehyde dehydrogenase, mitochondrial (Homo sapiens) (UniProt P05091). The assay is described as follows: qHTS for Inhibitors of the Aldehyde Dehydrogenase Family (ALDH2) Primary screen (AID 2061308). Further: nearly all actives have a fitted effect of over 55% in size. The following applies: ALDH2 enzyme inhibition qHTS, 1536-well; series mostly up to 56 µM.
As to `O=C(OC1C[C@H]2CC[C@@H](C1)[N+]21CCCC1)C(O)(c1ccccc1)c1ccccc1` (stereo not given in full), the Potency result is “inactive”. For `COC1CC(O[C@H]2CC[C@@]3(C)C(=CC[C@]4(O)C3[C@H](O)[C@@H](O)[C@]3(C)[C@@H]([C@H](C)O)CC[C@@]34O)C2)OC(C)C1OC1CC(OC)C(OC2CC(OC)C(OC3OC(C)C(OC4OC(CO)C(O)C(O)C4O)C(OC)C3O)C(C)O2)C(C)O1` (stereo not given in full), the Potency entry is “inactive”. With `COc1nc2sc(C(=O)NC3CC3)c(N)c2c(C)c1Cl`, the Potency entry was “inactive”. With `CCOc1ccc(S(=O)(=O)N2CCCCCC2)c2ccccc12`, the Potency entry is “inactive”. The same measure, in the same setting: as for `CC(c1c[nH]c2ccccc12)C(O)C(=O)O` (stereo not given), the entry is “inactive”; as for `COc1ccc2nccc(C(=O)CC[C@@H]3CCN(CC#Cc4cc(F)cc(F)c4F)C[C@@H]3C(=O)O)c2c1`, “inactive”; as for `CC(=O)OC1C=C(C(=O)O)C2(CO)CCC(C)C(C)(CCc3ccoc3)C2C1` (stereo not given), “inactive”. Same read-out and setting: as for `CC(=O)N1CCN(NC(=O)c2ccc(F)cc2)CC1`, the entry is “inactive”; as for `C=C1CCC2C(C)(C)CC(=O)CC2(C)C1CCC(C)CCO` (stereo not given), “inactive”.

As for `COc1ccc(/C=C/C(=O)O[C@@H]2[C@@H](O)[C@H](C)O[C@@H](OC3C4C=COC(O[C@@H]5O[C@H](CO)[C@@H](O)[C@H](O)[C@H]5O)C4C4(CO)OC34)[C@@H]2O)cc1OC` (stereo not given in full), the Potency entry was “inactive”.

Another assay has as its target Retinaldehyde dehydrogenase 3 (Homo sapiens) (UniProt P47895). Put plainly: qHTS for Inhibitors of the Aldehyde Dehydrogenase Family (ALDH1A3) Primary screen (AID 2061315). Particulars: ALDH inhibition qHTS; series mostly up to 56 µM.
For the compound `O=C(Nc1cccc2cccnc12)c1ccc(N2C(=O)[C@@H]3C4C=CC(C4)[C@@H]3C2=O)cc1`, the Potency result was “inactive”. As for `C=C1C[C@@]23CC[C@@H]4[C@](C)(C(=O)O)CCC[C@@]4(C)C2=CC[C@H]1C3`, the Potency result was “inactive”. As for `C=CC(C)(O)C(O)CC1C(C)(O)C(O)C(O)C2C(C)(C)CCCC21C` (stereo not given), the Potency result is “inactive”. With `Cc1ccc(Sc2cncc3sc(C(N)=O)cc23)cc1`, the Potency entry is “inactive”. Take `COc1cc2c(cc1O)CC(O)(CO)C(CO)C2c1ccc(OC2OC(CO)C(O)C(O)C2O)c(OC)c1` (stereo not given): the Potency result was “inactive”. As to `C[C@@H]1O[C@@H](OC(=O)Cc2ccccc2)[C@H](O)[C@H](O)[C@H]1O`, the Potency entry is “inactive”. Take `CC1CCC2C(C)(C)C(O)CCC2(C)C12Cc1c(O)cc3c(c1O2)CN=C3N` (stereo not given): the Potency entry was “inactive”.

Regarding `CS/C=C/C(=O)O[C@@H]1CCC2=CC(=O)C(=C(C)C)C[C@]2(C)[C@H]1C`, the Potency result was “inactive”. For `C/C(=C\CCC(C)CCO)C(=O)O[C@@H]1[C@@H](O)[C@H](OC2OC=C(C(=O)O)C3CCC(C)(O)C23)O[C@H](CO)[C@H]1O` (stereo not given in full), the Potency result was “inactive”.

In the case of `CCC[C@@H]1O[C@@H]2C[C@H]3[C@@H]4CCC5=CC(=O)C=C[C@]5(C)[C@H]4[C@@H](O)C[C@]3(C)[C@]2(C(=O)CO)O1`, the Potency entry was “inactive”. `C/C=C(\C)C(=O)OC1C(C)C2(O)C3C=C(C)C(=O)C3CC(CO)=CC2C2C(C)(C)C12OC(C)=O` (stereo not given): the Potency result was “inactive”.

Consider `CC(=O)O[C@@H]1[C@H](O)[C@@H](O[C@@H]2O[C@@H](C)[C@H](O[C@@H]3OC[C@@H](O)[C@H](O[C@@H]4OC[C@@H](O)[C@H](O)[C@H]4O)[C@H]3O)[C@@H](O[C@@H]3O[C@H](CO)[C@@H](O)[C@H](O)[C@H]3O)[C@H]2O)[C@H](OC(=O)[C@]23CCC(C)(C)C[C@H]2C2=CCC4[C@@]5(C)CC[C@H](O[C@@H]6O[C@H](C(=O)O)[C@@H](O)[C@H](O[C@@H]7OC[C@@H](O)[C@H](O)[C@H]7O)[C@H]6O[C@@H]6O[C@H](CO)[C@H](O)[C@H](O)[C@H]6O)[C@@](C)(C=O)C5CC[C@@]4(C)[C@]2(C)CC3)O[C@@H]1C` (stereo not given in full), for which the activity change, negative = inhibition was -8.36% [at 11.2 µM].

For the compound `C=C1C(=O)O[C@@H]2C[C@@H](C)[C@]34C[C@]5(C(=O)O[C@H]6CC(C)=C([C@H](C)CCCO)[C@H](OC(=O)C(C)CC)[C@H]65)[C@@H](C(C)=C3C[C@@H]12)[C@H]4OC(C)=O` (stereo not given in full), the Potency entry was “inactive”. For `C[C@@H]1CC[C@]2(C)C3(C)CC[C@@]2(OC3=O)[C@@]12C[C@H](c1ccoc1)OC2=O`, the Potency result was “inactive”.

For `COC1OC(OC)C(O)(CCC2(C)C(C)CCC3(C)C2CC(O)C(O)C32CO2)C1O` (stereo not given), the Potency result is “inactive”. Consider `CC1(C(=O)O)CCCC2(C)C3CC4C5CC3(CCC12)CC45C` (stereo not given), for which the Potency result was “inactive”. Consider `C[C@@H]1O[C@@H](O[C@H]2[C@@H]3C=CO[C@@H](O[C@@H]4O[C@H](CO)[C@@H](O)[C@H](O)[C@H]4O)[C@@H]3[C@@]3(CO)O[C@@H]23)[C@H](OC(=O)/C=C/c2ccccc2)[C@H](O)[C@H]1O`, for which the Potency result was “inactive”.

`CC(=O)OC1CC(C)C2(CCC3(CC(=O)OC3O)O2)C2(C)CCCC(C)(C)C12` (stereo not given): the Potency entry was “inactive”.

For the compound `COC(=O)c1cc(CN2CCN(C(=N)N)CC2)cc(C(=O)N2CCN(C(=O)c3ccc(C(=N)N)cc3)CC2)c1`, the Potency result was “inactive”.

`COc1cc(C#N)ccc1S(=O)(=O)Nc1ccc2c(c1)cc(C)c(=O)n2C`: the Potency entry was “inactive”. `CCC(CC)n1ccc2c(C(=O)NCc3c(C)cc(C)[nH]c3=O)cc(C#N)cc21`: the Potency result was “inactive”. Still for that read-out and setting: with `CC(=O)OCC1=C[C@H](O)[C@@H]2C(C(=O)O)=CO[C@@H](O[C@@H]3O[C@H](CO)[C@@H](O)[C@H](O)[C@H]3O)[C@H]12` the entry was “inactive”; with `C[C@@H]1O[C@@H](O[C@@H]2[C@@H](O)[C@H](O[C@H]3[C@H](O[C@H]4CC[C@@]5(C)C(CC[C@]6(C)C5CC=C5[C@@H]7CC(C)(C)CC[C@]7(C(=O)O[C@@H]7O[C@H](CO)[C@@H](O)[C@H](O)[C@H]7O)CC[C@]56C)C4(C)C)O[C@H](C(=O)O)[C@@H](O)[C@@H]3O)OC[C@H]2O)[C@H](O)[C@H](O)[C@H]1O` (stereo not given in full), “inactive”. Take `C=CC1(C)CC(O)C2(CCC3C(C)(C(=O)O)CCCC3(C)C2=O)C1` (stereo not given): the Potency result is “inactive”. On the same count and under the same terms, as for `CC1=C(CC/C(C)=C/C(=O)O)[C@@]2(C)CCCC(C)(C)C2CC1=O` (stereo not given in full), the entry is “inactive”; as for `Cc1nc(Nc2n[nH]c3c2CN(C(=O)NC(CN(C)C)c2ccccc2)C3(C)C)c2sccc2n1` (stereo not given), “inactive”; as for `C[C@@H]1CCC2C(C)(C)[C@H](O)CC[C@]2(C)[C@@]12Cc1c(O)cc3c(c1O2)CNC3=O` (stereo not given in full), “inactive”.

As for `CC1(C)CC2C(C1)C1(C)CCC13OC3(CO)C2O` (stereo not given), the Potency entry was “inactive”. The same measure, in the same setting: with `COc1cc2c(cc1OC)N1C(=O)C[C@@]34C=CC[N@+]5([O-])CC[C@H]2[C@H](CC3)[C@@]145` the entry was “inactive”; with `C[C@@H]1O[C@@H](O[C@H]2[C@H](O[C@H]3[C@H](O[C@H]4CC[C@@]5(C)C(CC[C@]6(C)C5CC=C5[C@@H]7CC(C)(C)C[C@@H](O)[C@]7(C)CC[C@]56C)[C@@]4(C)CO)O[C@H](C(=O)O)[C@@H](O)[C@@H]3O)O[C@H](CO)[C@H](O)[C@@H]2O)[C@H](O)[C@H](O)[C@H]1O` (stereo not given in full), “inactive”. On to `O=C(OC1C[C@H]2CC[C@@H](C1)[N+]21CCCC1)C(O)(c1ccccc1)c1ccccc1` (stereo not given in full), for which the Potency result was “inactive”. For `COC1CC(O[C@H]2CC[C@@]3(C)C(=CC[C@]4(O)C3[C@H](O)[C@@H](O)[C@]3(C)[C@@H]([C@H](C)O)CC[C@@]34O)C2)OC(C)C1OC1CC(OC)C(OC2CC(OC)C(OC3OC(C)C(OC4OC(CO)C(O)C(O)C4O)C(OC)C3O)C(C)O2)C(C)O1` (stereo not given in full), the Potency result was “inactive”. Same read-out and setting: with `COc1nc2sc(C(=O)NC3CC3)c(N)c2c(C)c1Cl` the entry was “inactive”. As to `CCOc1ccc(S(=O)(=O)N2CCCCCC2)c2ccccc12`, the Potency result is “inactive”. Still for that read-out and setting: with `CC(c1c[nH]c2ccccc12)C(O)C(=O)O` (stereo not given) the entry was “inactive”; with `COc1ccc2nccc(C(=O)CC[C@@H]3CCN(CC#Cc4cc(F)cc(F)c4F)C[C@@H]3C(=O)O)c2c1`, “inactive”; with `CC(=O)OC1C=C(C(=O)O)C2(CO)CCC(C)C(C)(CCc3ccoc3)C2C1` (stereo not given), “inactive”. On to `CC(=O)N1CCN(NC(=O)c2ccc(F)cc2)CC1`, for which the Potency result was “inactive”. For the compound `C=C1CCC2C(C)(C)CC(=O)CC2(C)C1CCC(C)CCO` (stereo not given), the Potency entry is “inactive”.

Turning to `COc1ccc(/C=C/C(=O)O[C@@H]2[C@@H](O)[C@H](C)O[C@@H](OC3C4C=COC(O[C@@H]5O[C@H](CO)[C@@H](O)[C@H](O)[C@H]5O)C4C4(CO)OC34)[C@@H]2O)cc1OC` (stereo not given in full), the Potency result was “inactive”.

Source of the values: PubChem BioAssay (NCATS).
